# Test results from PubChem BioAssay (NCATS).
# Values without a mark were called inactive. Results filed as inconclusive are left out. A call without a number means that no potency is given here. Calls of active or inactive are those of the source. Unless noted, calls follow the shape of the dose curve; as a rule, active = well fitted curve in the direction sought with a large enough effect; inconclusive = small, poorly fitted or top-dose-only effect, or another doubt; inactive = no such curve, though single readings can be large; an effect the other way counts as inactive or inconclusive.
# Tests used:
# [1] = tested on: Zika virus NS2B-NS3 protease (linked construct); test: Primary screen NINDS Rhodamine qHTS for Zika virus inhibitors (AID 1347160); also: nearly all actives have a fitted effect of over 55% in size
# Summary of the method: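 Rhodamine110-peptide cleavage (1.5 µM substrate) by 25 nM linked NS2B-NS3 enzyme at pH 8.0 (Tris, Tween 20), after 15 min RT preincubation with compounds; 15-min fluorescence change normalized to controls and Hill-fitted.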
# [2] = biological target: Calcium and integrin-binding protein 1 (Homo sapiens) (UniProt Q99828); test: Primary qHTS for Identification of Calcium Integrin Binding Protein 1 (CIB1) Competitor (AID 1508620);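 also: GST tagged CIB1 binding a fluorescein labelled alphaIIb integrin peptide tracer; top concentration of the series differs between compounds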
# Summary of the method: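 CIB1-GST (1 uM final) and compound incubated 15 min at room temperature before adding FITC-alphaIIb peptide tracer (100 nM final). Competition for binding read by fluorescence polarization (ex 480, em 540) after another 15 min at room temperature.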
# [3] = biological target: Cytochrome P450 2D6 (Homo sapiens) (UniProt P10635); test: Cytochrome P450 family 2 subfamily D member 6 (CYP2D6) small molecule antagonists: luciferase biochemical (cell-free) qHTS assay (AID 1645840; active = well fitted curve in the direction sought with a large enough effect in the repeat runs; an effect the other way counts as inactive or inconclusive; also: nearly all actives have a fitted effect of over 55% in size; also: potency is read from the fitted curve at half-maximal effect)
# Summary of the method: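 P450-Glo CYP2D6 system: proluciferin substrate converted by enzyme to luciferin, read by luminescence proportional to activity. Enzyme-substrate mix with compound 10 min at room temperature, then NADPH regeneration 1 h before detection reagent.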
# [4] = biological target: Cytochrome P450 2C9 (Homo sapiens) (UniProt P11712); test: Cytochrome P450 family 2 subfamily C member 9 (CYP2C9) small molecule antagonists: luciferase biochemical (cell-free) qHTS assay (AID 1645842; active = well fitted curve in the direction sought with a large enough effect in the repeat runs; an effect the other way counts as inactive or inconclusive; also: nearly all actives have a fitted effect of over 55% in size; also: potency is read from the fitted curve at half-maximal effect)
# Summary of the method: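 P450-Glo CYP2C9 system: proluciferin substrate with enzyme in mix containing 0.4% BSA, 10 min at room temperature, then NADPH regeneration solution added and incubated 1 h at 37C. Detection reagent stopped reaction; luminescence read after 20 min as RLU.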
# [5] = Primary qHTS for inhibitors of nuclear receptor binding SET domain protein 2 (NSD2) in an isogenic RCH-ACV NSD2 p.E1099K mutant (9B) (AID 1645876); also: nearly all actives have a fitted effect of over 70% in size
# [6] = Primary qHTS for inhibitors of nuclear receptor binding SET domain protein 2 (NSD2) in an RCH-ACV wild type WT cells (2C) (AID 1645877); also: nearly all actives have a fitted effect of over 70% in size
# [7] = biological target: Glutathione peroxidase 1 (Homo sapiens) (UniProt P07203); test: Primary qHTS Assay for Inhibitors of Recombinant Selenoprotein Glutathione Peroxidase 1 (GPX1) (AID 1845191); also: nearly all actives have a fitted effect of over 65% in size
# Summary of the method: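 NADPH consumption tracked by fluorescence at 340/450 nm between t=0 and t=15 min, room temperature. Final mix: 10 nM GPX1, 100 nM glutathione reductase, 1 mM GSH, 0.5 mM NADPH, 0.5 mM cumene hydroperoxide, 0.01% BSA; 30 min compound–enzyme preincubation.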
# [8] = biological target: Luciferin 4-monooxygenase (Photinus pyralis) (UniProt P08659); test: Primary firefly luciferase (FLuc) qHTS assay for identification of artifact compounds. (AID 1845220); details: outcome: dose series up to 54.1 µM unless noted; also: nearly all actives have a fitted effect of over 60% in size
# Summary of the method: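 Compounds sat 15 min at room temperature with 10 uM luciferin and 10 uM ATP (pH 7.6 Tris acetate). Firefly luciferase (10 nM final) was then added, and luminescence was read 5 min later. Data normalized to no-enzyme and DMSO controls were Hill-fitted.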
# [9] = Primary fluorescence-based thiol-reactive (MSTI) qHTS assay for identification of artifact compounds. (AID 1845221);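 also: thiol-reactive compounds lower the probe fluorescence signal; nearly all actives have a fitted effect of over 65% in size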
# Summary of the method: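 Compounds were incubated 1 h at room temperature in the dark with the MSTI probe (4 uM) in PBS pH 7.4, 2% DMSO. Signals were normalized between Acetyl-MSTI and MSTI.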
# [10] = tested on: Nanoluciferase (engineered Oplophorus gracilirostris luciferase); test: Primary Nanoluciferase (NLuc) qHTS assay for identification of artifact compounds. (AID 1845222)
# Summary of the method: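 Luminescence from secreted NLuc (filtered, 1:55-diluted S16 cell medium) read 5 min after Nano-Glo substrate; compounds preincubated 15 min, RT. Hill fits of inhibition normalized to DMSO and no-enzyme.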
# [11] = Primary redox qHTS assay for identification of artifact compounds. (AID 1845223)
# Summary of the method: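 Redox-cycling detection via DTT (250 uM final) oxidation coupled to Amplex Red (25 uM)/HRP (250 mU/mL) in HBSS. 15 min preincubation plus 30 min after DTT, room temperature. Ex/Em 525/598 nm; 4-parameter Hill fit against DMSO and 10 uM DA3003.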
# HaCat [12] = test: Cytotoxic Profiling of Annotated Libraries Using Quantitative High-Throughput Screening (AID 1296008); details: Five cell lines viability, CellTiter-Glo ATP luminescence, 48-72 h; max response: stronger effect = lower value; also: nearly all actives have a fitted effect of over 60% in size; also: potency is read from the fitted curve at half-maximal effect
# Summary of the method: (§1)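 Cytotoxicity was measured as CellTiter-Glo ATP luminescence, read after 10 min at room temperature. Compound treatment of the cells lasted 48 or 72 hr at 37 degrees Celsius in a qHTS format.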
# KB-3-1 = test: as above; details: Five cell lines viability, CellTiter-Glo ATP luminescence, 48-72 h; max response: stronger effect = lower value
# Summary of the method: as §1
# NIH3T3 = test: as above; details: Five cell lines viability, CellTiter-Glo ATP luminescence, 48-72 h; max response: stronger effect = lower value
# Summary of the method: as §1
# HACAT [13] = test: qHTS assay to identify novel small-molecules to repurpose for Merkel cell carcinoma treatment (AID 1296009); details: MCC and control cell lines, CellTiter-Glo viability, 72 h; at 44.8 µM (top of the series) unless noted; also: nearly all actives have a fitted effect of over 60% in size
# Summary of the method: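 Cell viability measured by CellTiter-Glo following 72 hr compound treatment at 37 degree celsius, with NPC and MIPE libraries tested in 8- and 11-point concentration series.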
# C33A = test: Primary qHTS to identify gynecologic anti-cancer compounds using libraries of approved drugs and bioactive compounds (AID 1345084); details: Gynecologic cancer cell panel viability, ATPlite luminescence, 48 h; series mostly up to 57.5 µM; also: nearly all actives have a fitted effect of over 55% in size
# Summary of the method: (§2)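 Luminescence from the ATPlite ATP-monitoring reagent indicates viable cell number; lower signal means cytotoxicity. Cells received compound 16 h after seeding and were exposed for 48 h across five concentrations.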
# CAOV3 = test: as above; details: Gynecologic cancer cell panel viability, ATPlite luminescence, 48 h; series mostly up to 57.5 µM
# Summary of the method: as §2
# CASKI = test: as above; details: Gynecologic cancer cell panel viability, ATPlite luminescence, 48 h; series mostly up to 57.5 µM
# Summary of the method: as §2
# Es-2 = test: as above; details: Gynecologic cancer cell panel viability, ATPlite luminescence, 48 h; series mostly up to 57.5 µM
# Summary of the method: as §2
# HeLa = test: as above; details: Gynecologic cancer cell panel viability, ATPlite luminescence, 48 h; series mostly up to 57.5 µM
# Summary of the method: as §2
# Hek293T = test: as above; details: Gynecologic cancer cell panel viability, ATPlite luminescence, 48 h, control line for the selectivity index; series mostly up to 57.5 µM
# Summary of the method: as §2
# JEG-3 = test: as above; details: Gynecologic cancer cell panel viability, ATPlite luminescence, 48 h; series mostly up to 57.5 µM
# Summary of the method: as §2
# OV90 = test: as above; details: Gynecologic cancer cell panel viability, ATPlite luminescence, 48 h; series mostly up to 57.5 µM
# Summary of the method: as §2
# PA-1 = test: as above; details: Gynecologic cancer cell panel viability, ATPlite luminescence, 48 h; series mostly up to 57.5 µM
# Summary of the method: as §2
# Tov-21-G = test: as above; details: Gynecologic cancer cell panel viability, ATPlite luminescence, 48 h; series mostly up to 57.5 µM
# Summary of the method: as §2
# Tov112D = test: as above; details: Gynecologic cancer cell panel viability, ATPlite luminescence, 48 h; series mostly up to 57.5 µM
# Summary of the method: as §2
# [14] = tested on: Zika virus NS2B-NS3 protease (unlinked complex); test: Primary screen GU Rhodamine qHTS for Zika virus inhibitors: Unlinked NS2B-NS3 protease assay (AID 1347159); also: nearly all actives have a fitted effect of over 60% in size
# Summary of the method: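 Percent inhibition came from the 15-min rise in Rhodamine110 fluorescence (1.5 microM substrate, ~15% conversion), normalized to no-inhibitor and no-enzyme wells and Hill-fitted. Unlinked protease, 25 nM, pH 8.0 Tris buffer; compounds up to 114 microM, 15-min preincubation.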
# [15] = biological target: Phospholipid hydroperoxide glutathione peroxidase GPX4 (Homo sapiens) (UniProt P36969); test: Primary qHTS Assay for Inhibitors of Recombinant Selenoprotein Glutathione Peroxidase 4 (GPX4) (AID 1845192); also: nearly all actives have a fitted effect of over 65% in size
# Summary of the method: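 NADPH consumption followed by fluorescence at 340/450 nm, t=0 and after 15 min at room temperature. Reaction started with cumene hydroperoxide (0.5 mM final) after 30 min compound–GPX4 preincubation; final 200 nM GPX4, 100 nM GR, 1 mM GSH, 0.5 mM NADPH.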
# HEK293 = test: Cytotoxic Profiling of Annotated Libraries Using Quantitative High-Throughput Screening (AID 1296008); details: Five cell lines viability, CellTiter-Glo ATP luminescence, 48-72 h; max response: stronger effect = lower value; also: nearly all actives have a fitted effect of over 60% in size; also: potency is read from the fitted curve at half-maximal effect
# Summary of the method: as §1
# SKOV3 = test: Primary qHTS to identify gynecologic anti-cancer compounds using libraries of approved drugs and bioactive compounds (AID 1345084); details: Gynecologic cancer cell panel viability, ATPlite luminescence, 48 h; series mostly up to 57.5 µM; also: nearly all actives have a fitted effect of over 55% in size
# Summary of the method: as §2
# Chain of Cytochrome P450 2C9 (Homo sapiens) (P11712 whole entry, looked up): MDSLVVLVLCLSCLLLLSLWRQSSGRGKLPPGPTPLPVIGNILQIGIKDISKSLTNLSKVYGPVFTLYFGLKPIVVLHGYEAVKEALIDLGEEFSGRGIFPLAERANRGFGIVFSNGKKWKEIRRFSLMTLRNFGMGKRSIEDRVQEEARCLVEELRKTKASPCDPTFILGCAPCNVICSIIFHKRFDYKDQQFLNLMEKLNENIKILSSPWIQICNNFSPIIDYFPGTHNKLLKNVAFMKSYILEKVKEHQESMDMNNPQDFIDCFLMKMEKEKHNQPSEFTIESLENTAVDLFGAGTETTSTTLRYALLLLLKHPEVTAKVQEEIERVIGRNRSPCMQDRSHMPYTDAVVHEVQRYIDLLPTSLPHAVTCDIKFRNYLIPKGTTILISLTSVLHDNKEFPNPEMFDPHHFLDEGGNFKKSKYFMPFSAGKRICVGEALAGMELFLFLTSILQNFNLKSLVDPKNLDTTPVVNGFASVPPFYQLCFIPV
# Chain of Calcium and integrin-binding protein 1 (Homo sapiens) (Q99828 whole entry, looked up): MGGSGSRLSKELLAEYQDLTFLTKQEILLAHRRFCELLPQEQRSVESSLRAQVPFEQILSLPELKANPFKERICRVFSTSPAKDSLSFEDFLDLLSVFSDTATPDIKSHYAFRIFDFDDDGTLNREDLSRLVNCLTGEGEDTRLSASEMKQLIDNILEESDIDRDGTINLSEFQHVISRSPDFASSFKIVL
# Chain of Cytochrome P450 2D6 (Homo sapiens) (P10635 whole entry, looked up): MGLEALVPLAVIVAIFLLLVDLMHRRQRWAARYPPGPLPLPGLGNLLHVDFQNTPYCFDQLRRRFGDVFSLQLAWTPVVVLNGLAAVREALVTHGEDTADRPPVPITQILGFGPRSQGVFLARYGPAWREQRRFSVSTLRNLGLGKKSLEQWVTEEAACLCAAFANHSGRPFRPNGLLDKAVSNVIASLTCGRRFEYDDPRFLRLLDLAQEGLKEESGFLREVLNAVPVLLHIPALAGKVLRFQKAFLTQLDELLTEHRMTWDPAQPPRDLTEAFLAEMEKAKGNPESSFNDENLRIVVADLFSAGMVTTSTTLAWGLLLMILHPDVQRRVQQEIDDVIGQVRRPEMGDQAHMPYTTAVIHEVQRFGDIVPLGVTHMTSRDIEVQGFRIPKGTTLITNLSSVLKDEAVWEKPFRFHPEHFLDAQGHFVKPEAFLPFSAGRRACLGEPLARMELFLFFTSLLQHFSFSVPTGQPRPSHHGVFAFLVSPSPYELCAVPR
# Chain of Glutathione peroxidase 1 (Homo sapiens) (P07203 whole entry, looked up): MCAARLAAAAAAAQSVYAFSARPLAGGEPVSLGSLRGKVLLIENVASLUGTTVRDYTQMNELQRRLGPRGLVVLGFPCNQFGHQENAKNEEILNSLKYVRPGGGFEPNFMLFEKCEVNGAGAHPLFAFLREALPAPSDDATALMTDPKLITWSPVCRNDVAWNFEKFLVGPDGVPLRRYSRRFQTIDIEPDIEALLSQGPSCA
# Chain of Phospholipid hydroperoxide glutathione peroxidase GPX4 (Homo sapiens) (P36969 whole entry, looked up): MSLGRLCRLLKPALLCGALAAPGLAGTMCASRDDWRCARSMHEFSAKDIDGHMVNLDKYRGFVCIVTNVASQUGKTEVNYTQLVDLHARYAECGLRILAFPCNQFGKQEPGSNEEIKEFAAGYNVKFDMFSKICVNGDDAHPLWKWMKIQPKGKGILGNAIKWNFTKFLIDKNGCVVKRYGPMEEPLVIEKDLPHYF
smiles,measurement,setting,value
CCCCCn1cc(C(=O)C2C(C)(C)C2(C)C)c2ccccc21,Potency,[1],inactive
same,Potency,[2],inactive
same,Potency,[3],inactive
same,Potency,[4],10.7 µM (active)
same,Potency,[5],inactive
same,Potency,[6],inactive
same,Potency,[7],inactive
same,outcome,[8],inactive
same,Potency,[9],inactive
same,Potency,[10],inactive
same,Potency,[11],inactive
same,outcome,HaCat [12],inactive
same,max response,KB-3-1,5.27%
same,max response,NIH3T3,-0.489%
same,outcome,HACAT [13],inactive
same,Potency,C33A,inactive
same,Potency,CAOV3,inactive
same,Potency,CASKI,inactive
same,Potency,Es-2,inactive
same,Potency,HeLa,inactive
same,Potency,Hek293T,inactive
same,Potency,JEG-3,inactive
same,Potency,OV90,inactive
same,Potency,PA-1,inactive
same,Potency,Tov-21-G,inactive
same,Potency,Tov112D,inactive
C[C@H]1CN(Cc2ccc(CC(=O)N3CCC(Nc4cccc(F)c4)CC3)cc2)CCN1,Potency,[14],inactive
same,Potency,[1],inactive
same,Potency,[2],inactive
same,Potency,[3],12 µM (active)
same,Potency,[4],inactive
same,Potency,[7],inactive
same,Potency,[15],inactive
same,outcome,[8],inactive
same,Potency,[9],inactive
same,Potency,[10],inactive
same,Potency,[11],inactive
same,Potency,HEK293,18.4 µM (active)
same,max response,KB-3-1,-18.3%
same,Potency,NIH3T3,20.6 µM (active)
same,Potency,C33A,inactive
same,Potency,CAOV3,inactive
same,Potency,CASKI,inactive
same,Potency,Es-2,inactive
same,Potency,Hek293T,inactive
same,Potency,JEG-3,inactive
same,Potency,OV90,inactive
same,Potency,PA-1,inactive
same,Potency,SKOV3,inactive
same,Potency,Tov-21-G,inactive
same,Potency,Tov112D,inactive
